PubChem BioAssay AID1850 (Southern Research Specialized Biocontainment Screening …, 2009)
The campaign covered roughly 310,000 compounds. About 1,000 (0.32%) were called active. The rule behind the calls is not given here. A selection follows. Potency and affinity values are given separately.

test: Inhibition of PhoP regulon, Salmonella typhi GFP reporter cells, confirmation, 4 h (AID 1850); conditions: Salmonella Typhi PhoP-promoter GFP reporter, fluorescence, at 50 µM, active compounds read high;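 note: 0% = induced wells with vehicle and 100% = uninduced wells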

Structure (SMILES) | inhibition
NC(=O)c1nsc(C(=O)N(c2ccc3c(c2)OCO3)C(C(=O)NCC2CCCO2)c2ccc(F)cc2)c1N (stereo unspecified) | 6.99% (inactive)
CSCCC(NS(=O)(=O)c1cc(C(=O)O)ccc1Cl)C(=O)O (stereo unspecified) | -1.99% (inactive)
C=CCNC(=O)c1oc2ccc(S(=O)(=O)N3CCCCC3)cc2c1C | 0.5% (inactive)
CCN(CC)CCCNC(=O)C1CCN(c2ncnc3c2sc2cccc(F)c23)CC1 | 3.1% (inactive)
COc1ccc(Nc2nc(NN)nc(Nc3ccc(OC)cc3)n2)cc1 | -3.28% (inactive)
COc1c2n(C)ccc3c-2n(c(=O)c1=O)c1ccccc31 | 17.2% (inactive)
O=S(=O)(NCCSc1ccc(Cl)cc1)c1ccc2c(c1)OCCO2 | -8.59% (inactive)
COc1cc(Cl)ccc1OCc1cc(C(=O)N2CCCCCCC2)no1 | -27.8% (inactive)
CC1(c2nnc(-c3ccc(F)cc3)o2)CC(c2ccc([N+](=O)[O-])cc2)=NO1 (stereo unspecified) | 3.35% (inactive)
CCNCc1ccc(OCc2ccccc2F)c(OC)c1 | -10.1% (inactive)
COc1cc(CNCCCCO)ccc1OCc1ccccc1F | -5.61% (inactive)
Fc1ccc(CNCCc2c[nH]c3ccccc23)cc1 | 11.8% (inactive)
COc1cccc(CNCCc2c[nH]c3ccccc23)c1OCc1ccc(F)cc1 | -6.02% (inactive)
Cc1cccnc1NC(=O)CCc1nnc2ccc(N3CCC4(CC3)OCCO4)nn12 | 3.16% (inactive)
Oc1ccc2ccccc2c1CNc1ccc(Br)cn1 | -4.93% (inactive)
CC(C)c1nn(-c2cc(C(F)(F)F)ccn2)c(=O)o1 | 1.48% (inactive)
CCOC(=O)c1cccc(NC(=O)c2cc(C)nn2-c2ccccc2)c1 | 8.61% (inactive)
Cc1ccccc1NC(=O)C[n+]1cc(-c2ccccc2)n2c1CCC2 | -9.34% (inactive)
O=C(C[n+]1cc(-c2ccccc2)n2c1CCC2)Nc1nc(-c2ccccc2)cs1 | -3.98% (inactive)
O=C(C[n+]1cc(-c2ccc(Cl)cc2)n2c1CCC2)Nc1nc(-c2ccc(F)cc2)cs1 | -19% (inactive)
Cc1ccc(NC(=O)C[n+]2cc(-c3ccc(C)cc3)n3c2CCC3)cc1 | 14.9% (inactive)
Cc1cccc(C)c1NC(=O)C[n+]1cc(-c2ccccc2)n2c1CCC2 | -8.77% (inactive)

Structure (SMILES) | inhibition
Cc1ccc(NC(=O)C[n+]2cc(-c3ccccc3)n3c2CCC3)cc1 | 10% (inactive)
Cc1ccc(-c2c[n+](CC(=O)Nc3ccccc3C)c3n2CCC3)cc1 | 5.92% (inactive)
Cc1ccc(NC(=O)C[n+]2cc(-c3ccccc3)n3c2CCC3)c(C)c1 | 19.1% (inactive)
Cc1ccc(C(=O)CSc2nc(C)cc(C)c2C(N)=O)cc1 | 12.8% (inactive)
Cc1ccc(C(=O)N2N=C(c3cccc(NS(C)(=O)=O)c3)CC2c2cccs2)cc1 (stereo unspecified) | -10.1% (inactive)
Cc1ccc(Cl)cc1NC(=O)C(=O)N/N=C/c1ccc2c(c1)OCO2 | -4.53% (inactive)
COc1cccc(/C=C/C(=O)NCc2ccc(S(N)(=O)=O)cc2)c1 | -0.15% (inactive)
CCOC(=O)c1c(NC(=O)Cn2ccsc2=N)sc(C)c1C | 14.8% (inactive)
Cc1ccc(CSc2nnc(-c3ccncc3)n2C)cc1 | -10.9% (inactive)
O=C(NC1CCCCCC1)c1ccc(Br)o1 | -0.61% (inactive)
Cc1cc(NC(=O)CCC(=O)N(CC(=O)NC2CCCC2)c2ccc(Cl)c(Cl)c2)no1 | 14.6% (inactive)
Cc1cccc(C(=O)NCC(=O)OCC(=O)NC2CCCCCCC2)c1 | 0.27% (inactive)
O=C(C[n+]1cc(-c2ccc(F)cc2)n2c1CCC2)Nc1nc(-c2ccc(F)cc2)cs1 | -2.82% (inactive)
O=C(C[n+]1cc(-c2ccc(F)cc2)n2c1CCC2)Nc1nc(-c2ccccc2)cs1 | 0.35% (inactive)
Cc1ccc(-c2c[n+](CC(=O)Nc3nc(-c4ccc(F)cc4)cs3)c3n2CCC3)cc1 | -3.86% (inactive)
Cc1ccc(-c2c[n+](CC(=O)Nc3c(C)cccc3C)c3n2CCC3)cc1 | -24.6% (inactive)
CCOC(=O)C(C)c1ccc2cc(OC)ccc2c1 (stereo unspecified) | -2.05% (inactive)
Cc1cc(C)c2c(c1)/C(=N/NC(=O)c1cc(C)oc1C)CCC2 | -3.06% (inactive)
CN(C)c1ccnc2sc3c(SCc4ccc(Cl)cc4)ncnc3c12 | -7.49% (inactive)
CC(C)n1c(SCc2ccc(Cl)cc2)nc2c1c(=O)[nH]c(=O)n2C | -4.82% (inactive)
CN(C)CCN(C(=O)c1ccc(S(=O)(=O)N2CCCC2)cc1)c1nc2ccc(Br)cc2s1 | 0.55% (inactive)
O=C(CC1NCCc2ccccc21)Nc1ccc(Cl)cc1 (stereo unspecified) | 8.21% (inactive)

Structure (SMILES) | inhibition
O=C(CC1NCCc2ccccc21)Nc1ccccc1 (stereo unspecified) | 7.99% (inactive)
Cc1cc(NCCO)nc(N2CCOCC2)n1 | 4.73% (inactive)
Cc1c(Br)cc(C(=O)O)c(C)c1C | 7.99% (inactive)
COc1cc(C(=O)Nc2ccc(C)cc2C(NCC(=O)NN)c2ccccc2)cc(OC)c1OC (stereo unspecified) | -8.05% (inactive)
Nn1c(-c2ccccc2)cc(-c2ccccc2)cc1=O | -2.08% (inactive)
O=c1cc(-c2ccccc2)cc(-c2ccccc2)n1CCO | 6.95% (inactive)
CN(C)c1ccc(/C=[N+](\[O-])C2N(c3ccccc3)C(=S)SC2(C)C)cc1 (stereo unspecified) | -5.4% (inactive)
COc1cc(C2c3c(oc4ccccc4c3=O)C(=O)N2CCN2CCOCC2)cc(OC)c1OC (stereo unspecified) | -13.4% (inactive)
Clc1ccccc1OCCCn1ccnc1 | -8.4% (inactive)
c1ccc2cc(OCCCn3ccnc3)ccc2c1 | -0.84% (inactive)
COc1ccc2nc(SCC(=O)Nc3ccccc3C#N)[nH]c2c1 | -8.31% (inactive)
Cc1ccc(-n2nc3c(=S)[nH]nc(C)c3c2C)cc1 | 2.54% (inactive)
COc1cccc(C(=O)Nc2ccc(C(=O)c3ccncc3)cc2)c1 | -15.6% (inactive)
CCC(C)NC(=O)CSc1nnc(-c2c[nH]c3ccccc23)o1 (stereo unspecified) | 7.49% (inactive)
Cc1ccc(O)c(Nc2nc(-c3ccccc3)nc3ccccc23)c1 | 8.76% (inactive)
COc1ccccc1Nc1c2c(nc3ccccc13)CCC2 | 0.56% (inactive)
COc1ccc(Nc2nc(-c3ccccc3)nc3ccccc23)cc1 | 6.48% (inactive)
Cc1ccc(O)c(Nc2ncnc3ccccc23)c1 | 3.94% (inactive)
COc1ccc(Nc2cccc3ccccc23)cc1 | -1.63% (inactive)
COc1cc(Nc2c3ccccc3nc3ccccc23)cc(OC)c1OC | -7.36% (inactive)
COc1ccc(OC)c(Nc2c3ccccc3nc3ccccc23)c1 | -13.7% (inactive)
COc1ccc(Nc2ncnc3ccccc23)cc1 | -1.42% (inactive)
